Screening results as filed in PubChem.
Rows were chosen to be rich in hits. Some 2.4% of all compounds tested hit in one or more screens of this group.
CHRM1 PAM: positive allosteric modulators of human M1 muscarinic receptor; AID 588819; activation, % at 3 µM; P11229; CHO-K1 hM1, Fluo-8 calcium fluorescence, ACh EC20; 0% = ACh EC20, 100% = maximal ACh; 360,000 compounds, 0.088% hits; in the data active means activation above about 19%, passing the limit was not always enough
Target sequence (P11229 whole entry, looked up): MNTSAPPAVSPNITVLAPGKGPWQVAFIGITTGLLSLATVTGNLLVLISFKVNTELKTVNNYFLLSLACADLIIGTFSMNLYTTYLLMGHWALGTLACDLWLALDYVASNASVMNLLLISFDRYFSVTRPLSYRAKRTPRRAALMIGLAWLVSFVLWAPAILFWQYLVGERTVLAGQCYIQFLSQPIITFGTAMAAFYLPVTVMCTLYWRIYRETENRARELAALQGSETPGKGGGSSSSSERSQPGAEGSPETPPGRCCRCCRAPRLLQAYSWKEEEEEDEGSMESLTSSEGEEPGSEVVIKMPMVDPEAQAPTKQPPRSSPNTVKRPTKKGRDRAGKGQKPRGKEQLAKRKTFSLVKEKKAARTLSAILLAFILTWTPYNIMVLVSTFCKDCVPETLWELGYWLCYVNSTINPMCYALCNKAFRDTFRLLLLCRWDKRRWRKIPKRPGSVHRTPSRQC
CHO-K1 Ca PAM: counter-screen for M1 PAMs: effect in parental CHO-K1 cells; activation, % at 3 µM; ATP EC20, Fluo-8 calcium fluorescence; 0% at ATP EC20, 100% at ATP max; 360,000 compounds, 0.02% hits;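 active means activation above the run cutoff, the mean activation of all test compounds plus 3 SD, cut at about 40% in these data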;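 further: peak over basal fluorescence ratio in a 140 s read after ATP addition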
M1 ag: human M1 muscarinic receptor agonism; activation, % at 3 µM; 360,000 compounds, 0.33% hits; CHO-K1 hM1, Fluo-8 calcium fluorescence, agonist mode; 0% DMSO, 100% acetylcholine EC100;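 active means activation above the run's mean compound activation plus 3 SD, cut at about 16% in these data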;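 further: peak over basal fluorescence ratio within a 140 s kinetic read after compound addition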
CHO-K1 Ca ag: counter-screen for M1 agonists: effect in parental CHO-K1 cells; Fluo-8 calcium fluorescence; scaled to maximal ATP response, vehicle zero; activation, % at 3 µM; 360,000 compounds, 0.48% hits; AID 602248; in the data active means activation above about 15%;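 further: untransfected CHO-K1 host cells lacking M1 receptor as counterscreen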
CHO-K1 Ca antag: nonselective inhibitor or artifact in parental CHO-K1 cells | ATP-induced calcium, Fluo-8 fluorescence | inhibition, % at 3 µM | 360,000 compounds, 0.6% hits | AID 602250;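 active means inhibition above a per-plate cutoff, the plate's mean sample inhibition plus 3 SD, cut at about 24% in these data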;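 further: 0% = DMSO plus EC80 ATP and 100% = DMSO alone without ATP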
CHRM1 antagonist: antagonists of human M1 muscarinic receptor; P11229; CHO-K1 hM1, Fluo-8 calcium fluorescence, ACh EC80 antagonist; inhibition, % at 3 µM; 360,000 compounds, 1.3% hits;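 active means percent inhibition above its own plate's cutoff, namely the mean of that plate's compound wells plus 3 SD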;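 further: peak over basal fluorescence ratio during 140 s after agonist addition; 0% = ACh EC80 plus DMSO and 100% = DMSO alone without agonist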
An asterisk follows results filed as active.

SMILES | CHRM1 PAM | CHO-K1 Ca PAM | M1 ag | CHO-K1 Ca ag | CHO-K1 Ca antag | CHRM1 antagonist
COCCn1c(Cc2ccccc2)nnc1SCC(=O)NC1CCCCC1 | 10 | -19 | 2 | 0 | -3 | -2
CCC1CCCCN1CCCNC(=O)CC1Oc2ccccc2NC1=O (stereo not drawn) | -9 | 0 | -13 | 0 | 3 | 17
O=C(c1ccc2c(c1)OCO2)C1CCCN(C2CCN(CCc3ccccc3)CC2)C1 (stereo not drawn) | -35 | 21 | -14 | 1 | -15 | 74*
O=C(COC(=O)c1cc(=O)[nH]c2ccccc12)c1cccs1 | 1 | -19 | 0 | 0 | 30* | 3
O=C(c1ccc(F)cc1)C1CCN(Cc2ccccc2)CC1 | -8 | 4 | -5 | 16* | 7 | 14
COc1cc(N2CCCC2)c(OC)cc1/C=C1/NC(=S)NC1=O | -18 | -3 | 53* | 48* | 35* | 31
Cc1cccc(Nc2nc(-c3ccc(O)cc3O)cs2)n1 | 10 | -4 | -3 | -1 | 3 | -20
Cc1cccc(S(=O)(=O)NC(=O)C2(C)CCN2C(=O)Cc2cc(F)ccc2F)c1 (stereo not drawn) | 13 | 10 | -10 | 0 | -7 | 102*
CN(C)CCC1Sc2ccccc2Oc2ccccc21 (stereo not drawn) | -22 | 14 | -4 | 1 | -6 | 48*
COc1ccc(C(c2nnnn2-c2ccc(OC)cc2)N2CCN(C/C=C/c3ccccc3)CC2)cc1 (stereo not drawn) | -26 | 4 | -6 | 0 | -9 | 74*
COCc1ccc(C(=O)N(C)CC2CCCN(CCc3ccccc3F)C2)o1 (stereo not drawn) | -20 | 8 | -5 | 0 | -14 | 48*
Cc1cc(OCC(=O)N(Cc2cccs2)C2CCS(=O)(=O)C2)ccc1Cl (stereo not drawn) | 0 | 8 | -2 | 1 | -4 | 0
N#C/C(=C/c1ccc(N2CCOCC2)o1)C(=O)Nc1ccccc1 | -23 | -3 | 50* | 61* | 20 | 32
Cc1ccc(C(=O)NCCc2nc3ccccc3[nH]2)cc1[N+](=O)[O-] | -6 | -12 | -1 | 1 | 24* | 5
COc1ccccc1C(CNC(=O)c1ccc(NS(=O)(=O)c2ccc3c(c2)OCCO3)cc1)N(C)C (stereo not drawn) | -15 | -20 | 8 | 0 | 15 | 40*
COc1ccc(C(=O)C2CCCN(Cc3ccc4c(c3)OCCO4)C2)cc1F (stereo not drawn) | -20 | 13 | -6 | 2 | -13 | 12
COc1ccc(-n2c(-c3ccc(Br)cc3)c[n+]3c2CCc2ccccc2-3)cc1 | -28 | 20 | -10 | 0 | 0 | 44*
CCN1C(Nc2ccccc2)=NC[C@@H]1CC(C)C | -4 | 16 | -11 | 1 | -16 | 9
CC(C)n1ncc2c(C(=O)NCc3cccnc3)cc(C3CC3)nc21 | 0 | 12 | -5 | 0 | -11 | 8
CCC1CCCCN1S(=O)(=O)c1ccc(C(=O)Nc2nnc(C3=COCCO3)o2)cc1 (stereo not drawn) | 2 | -6 | -4 | -1 | 6 | 2
CC(=O)Oc1ccc2c(c1)c(C(C)=O)c(C)n2C | 5 | 7 | -1 | 0 | -10 | -3
CCOC(=O)C1CCN(C(=O)c2cccc(S(=O)(=O)NCc3ccccc3)c2)CC1 | 1 | 17 | -1 | 3 | -16 | -1
O=C(NCCc1ccc(F)cc1)Nc1ccc([N+](=O)[O-])cc1 | -9 | -11 | 1 | 15 | 18 | 28
CCN1CCN(CCNC(=O)c2ccc(/C=C3\Sc4ccccc4N(Cc4ccccc4F)C3=O)cc2)CC1 | -23 | 1 | -1 | 4 | -2 | 47*
NN=C(c1ccccc1)c1ccccc1 | 12 | -10 | -4 | 0 | 0 | -8
CC(C)[C@H](NC(=O)c1ccccc1)C(=O)Nc1ccc2c(c1)OCO2 | 10 | 7 | -4 | 0 | -8 | -7
N=C(N)SCc1ccccn1 | -6 | 26 | 30* | 0 | -1 | -2
